Results published in PubChem BioAssay (NCATS).
Records with an inconclusive call do not appear. Entries that show only a call come without a potency. Unmarked numbers belong to inactive results. Calls of active or inactive are those of the source. Calls come from the whole dose curve; as a rule, active = well fitted activation curve with a large enough effect; inconclusive = small, poorly fitted or top-dose-only effect; inactive = flat fitted curve, though single readings scatter.

Assay: Primary redox qHTS assay for identification of artifact compounds. (AID 1845223)
Details: Amplex Red/HRP redox cycling with DTT, fluorescence; series mostly up to 53.8 µM
Summary of the method: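 Redox-cycling detection via DTT (250 uM final) oxidation coupled to Amplex Red (25 uM)/HRP (250 mU/mL) in HBSS. 15 min preincubation plus 30 min after DTT, room temperature. Ex/Em 525/598 nm; 4-parameter Hill fit against DMSO and 10 uM DA3003.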

Structure (SMILES)	Potency	redox activity (% of DA3003)
CC[C@@H](c1ccc(F)c(F)c1)n1c(C(=O)OC)c(-c2ccno2)[nH]c1=S	inactive	
CC1(C)CC2C(O)C3=C(CC(C)(O)C2C1)C(=O)OC3O (centres undefined)	inactive	
CC1(CO)CC2C(O)C(=O)C3(CO)CC3(C)C2C1 (centres undefined)	inactive	
COc1cccc2c1CCC[C@H]2CN(C)CCc1ccc2ccoc2c1	inactive	
c1ccc(Nc2nc3c(s2)CCCc2[nH]ncc2-3)nc1	inactive	
CC1(C)CCCC2(C)C1C(O)C=C(CO)C2(O)C(=O)O (centres undefined)	inactive	
CC(=O)c1cnc2ccc(-c3cc(Cl)c(O)c(Cl)c3)nc2c1NC1CCC(CN(C)C)CC1 (centres undefined)		2.52% [at 11.5 µM]
CC1(CO)CC[C@]2(C(=O)O[C@@H]3O[C@H](CO)[C@@H](O)[C@H](O)[C@H]3O)CC[C@]3(C)C(=CCC4[C@@]5(C)CC[C@H](O[C@@H]6O[C@H](C(=O)O)[C@@H](O)[C@H](O)[C@H]6O)C(C)(C)C5CC[C@]43C)C2C1 (some centres undefined)		19.9% [at 11.5 µM]
CCC/C=C/C(=O)O[C@H]1CC(C)(C)CC2[C@]13[C@H](O)O[C@@]21CCC2[C@@]4(C)CC[C@H](O[C@@H]5O[C@H](C(=O)O)[C@@H](O)[C@H](O[C@@H]6O[C@H](CO)[C@H](O)[C@H](O)[C@H]6O[C@@H]6O[C@@H](C)[C@H](O)[C@@H](O)[C@H]6O[C@@H]6OC[C@](O)(CO)[C@H]6O)[C@H]5O[C@@H]5O[C@H](CO)[C@H](O)[C@H](O)[C@H]5O)C(C)(C)C4CC[C@@]2(C)[C@]1(C)C[C@H]3OC(C)=O (some centres undefined)		-2.32% [at 11.5 µM]
